In PubChem BioAssay (NCI):
This is part of a sample that, as a whole, favours compounds with a hit. Of some 83,000 tested, about 20% had one in any assay.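 Growth was measured after 48 h exposure to one concentration of compound in 96-well plates. Values under 10 count as active.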 Unmarked numbers belong to inactive results. Active and inactive are the calls of the source.

How the values were obtained:
Test in all cases: NCI-60 one-dose screen, 48 h (100 = growth as untreated, 0 = no growth, -100 = all killed)
Conditions in all cases: 10 µM unless noted
[1] = system: NCI-H23 lung
[2] = system: NCI-H226 lung
[3] = system: NCI-H322M lung
[4] = system: HOP-62 NSCLC
[5] = system: NCI-H460 lung
[6] = system: HOP-92 NSCLC
[7] = system: NCI-H522 lung
[8] = system: A549/ATCC NSCLC
[9] = system: 786-0 renal
[10] = system: COLO 205 colon
[11] = system: DU-145 prostate
[12] = system: K-562 leukemia
[13] = system: MALME-3M melanoma
[14] = system: MDA-MB-231 breast
[15] = system: RXF 393 renal
[16] = system: SF-268 CNS
[17] = system: SF-295 CNS
[18] = system: SF-539 CNS
[19] = system: UACC-257 melanoma
[20] = system: M14 melanoma

Compound	growth [1]	growth [2]	growth [3]	growth [4]	growth [5]	growth [6]	growth [7]	growth [8]	growth [9]	growth [10]	growth [11]	growth [12]	growth [13]	growth [14]	growth [15]	growth [16]	growth [17]	growth [18]	growth [19]	growth [20]
Cc1ccc(CNc2c3ccccc3nc3cc(NC(=O)CCN4CCCC4)ccc23)cc1	-48.1% (active)	35%	1.8% (active)	19.9%	-64.7% (active)	-0.443% (active)	-41.2% (active)	-36.9% (active)	22.3%	-40.3% (active)	-67.9% (active)	-30.3% (active)	-94% (active)	-7.47% (active)	1.55% (active)	15.1%	36.7%	16.7%	24.1%	-88% (active)
O=C(CCN1CCCC1)Nc1ccc2c(NCCCc3ccccc3)c3ccccc3nc2c1	14.8%	42.3%	16.6%	24.7%	-72.2% (active)	21.5%	-49.9% (active)	15.5%	24.9%	-50.4% (active)	-52.6% (active)	-7.07% (active)	-90.7% (active)	-24.3% (active)	5.65% (active)	21%	46.9%	13.7%	14.7%	-61.5% (active)
CCN(CC)c1ccc(/C=N/NC(=O)CSc2nc3ccccc3c(=O)n2CCc2ccc(S(N)(=O)=O)cc2)c(O)c1	33.9%	37.9%	29.4%	30.4%	12.8%	46.8%	-14.6% (active)	25.4%	49.5%	1.47% (active)	31%	7.07% (active)	44.3%	26%	44.1%	32.5%	38.6%	22.7%	16.7%	31.1%
CCN1C(=O)/C(=C/C(=O)OC)S/C1=N\NC(=O)c1cc2ccc1/C=C\c1ccc(cc1)/C=C\2	99.6%	92.7%	92.3%	101%	104%	81.6%	59.7%	96.6%	90.6%	108%	108%	54.2%	91.9%	96.1%	101%	97.8%	96.9%	90.2%	92.7%	87.1%
Cc1ccc(NC(C(=O)c2ccccc2)c2ccccc2)cc1 (stereo not given)	59.5%	75.3%	97.3%	80.2%	46.9%	39.8%	34.4%	58%	75.5%	41.9%	58.2%	46.5%	-2.02% (active)	72.4%	95.2%	68.6%	53.2%	78.4%	10.5%	77.6%
CCCCNC(=O)Oc1ccc(/C(=C(\C)c2ccccc2)c2ccc(OCCN3CCCCC3)cc2)cc1	67.9%	86.8%	75.3%	77.9%	40.5%	68.1%	73.1%	57.8%	27.1%	14.3%	82.3%	5.45% (active)	44.6%	73%	53.2%	67.7%	42.6%	31%	-24.1% (active)	-15.6% (active)
COc1cc(/C=N/O)nc(-c2ccccn2)c1	19.9%	11.7%	23.9%	23.9%	5.13% (active)	54.4%	7.77% (active)	14.8%	17.5%	10.7%	24.7%	11.6%	6.48% (active)	26.5%	21.2%	6.74% (active)	14.8%	4.89% (active)	5.15% (active)	6.86% (active)
Cc1ccc(S(=O)(=O)Nn2c3c(cc(-c4nc5ccccc5s4)c2=O)CCCCCC3)cc1	94.8%	76.6%	100%	94.9%	104%	85.4%	89.1%	101%	101%	119%	105%	98.4%	88.3%	93.2%	101%	96%	97.2%	100%	97.3%	99%
Cn1ccnc1C(=O)/C=C/c1ccc(CC(=O)Nc2ccc(F)cc2)cc1	27.8%	82.5%	42.8%	18.4%	3.59% (active)	71%	16.9%	38.2%	30.4%	41.6%	-15.6% (active)	5.72% (active)	90.4%	30.1%	35.6%	10%	37.1%	2.33% (active)	85.3%	81.1%
COc1ccccc1/C=C1\Oc2cc(OCCN3CCCC3)ccc2C1=O	82.8%	85.3%	99.8%	96.4%	84.6%	59.5%	89.8%	95.3%	82.5%	95.4%	89.2%	-5.04% (active)	104%	81.8%	71.5%	91.3%	95.4%	85.9%	95%	77.2%
CC(C)(C)CC(C)(C)n1nnnc1C(NC12CC3CC(CC(C3)C1)C2)c1ccccc1 (stereo not given)	90.8%	84.2%	105%	101%	94.5%	87%	74%	80.7%	86.3%	122%	96.5%	73.1%	99.2%	81.4%	85.9%	83.3%	75.9%	95.7%	89.1%	82.8%
Cc1cc2nc3c4cccc(O)c4n(CCN(C)C)c3nc2cc1C	32.3%	37%	38%	31.7%	9.09% (active)	55.1%	31%	20.4%	40.4%	59.7%	29.8%	6.28% (active)	32.9%	28.1%	35.1%	51.1%	32.1%	25.7%	63.5%	44.2%
NCCCCCCNc1cc(-c2cccc(OC(F)(F)F)c2)nc2ccc(N3CCCC3)cc12	0.0621% (active)	81.2%	-13.1% (active)	-33.3% (active)	-91.8% (active)	39.3%	-44.5% (active)	16.6%	-65.2% (active)	-62.1% (active)	-17.4% (active)	-52.6% (active)	-93.8% (active)	-79.9% (active)	-90.8% (active)	-3.93% (active)	-69.1% (active)	-87.6% (active)	-67.7% (active)	-71.4% (active)
O=C(NCCc1ccccc1)Nc1ccc2cc3ccc(NC(=O)NCCc4ccccc4)cc3nc2c1	10.3%	88.7%	19.2%	39.4%	16.8%	68.1%	-10.8% (active)	73.8%	38.4%	10.8%	29.2%	1.41% (active)	-13.8% (active)	-17.5% (active)	-21.5% (active)	-54.2% (active)	0.203% (active)	-61.7% (active)	85.6%	33.8%
COc1ccc(NC(N)=NCCCOc2ccc(F)cc2)cc1	64.4%	91%	88.1%	74.2%	101%	80.8%	85.5%	73.1%	89.1%	-0.958% (active)	48.5%	91.5%	96.6%	93.8%	104%	77.7%	70.9%	71.7%	25.4%	69.1%
